In PubChem BioAssay AID687014 (The Scripps Research Institute Molecular Screening Center, 2013):
Hit rate of the full screen: of about 370,000 compounds, about 6,800 (1.8%) were called active. The sample as a whole holds a higher share of actives than the screen did. Unmarked numbers belong to inactive results.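 How the source made its calls: active means activation above a cutoff set at the mean of all screened compounds plus 3 SD (cut at about 10% in these data); inactive means the rest.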

Tested on: Nuclear hormone receptor DAF-12 (Heterodera glycines), GAL4 fusion
Assay: hgDAF-12 GAL4 fusion reporter activation – cell-based, luminescence, HEK293, UAS-luciferase, primary screen (AID 687014);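 further: 0% = DMSO wells and 100% = sodium butyrate wells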
Details: HEK293 GAL4-hgDAF12 UAS-luciferase reporter, agonist luminescence; at 6.8 µM; stronger effect = higher value; normalized to butyrate control

**Q.** How did the activation turn out when `C=CCOC/C=C/C#CCN(CC=C)Cc1ccc(OC)cc1OC` was run?
**A.** Its activation is 5.3%.

**Q.** `CN(C)Cc1cn(-c2ccc(-c3noc4c3C(=O)N(CC(=O)N3CCOCC3)CC4)cc2)nn1` was tested. Which activation did it give?
**A.** The activation was -1.17%.

**Q.** `Brc1ccccc1C1N=C(c2ccccc2)NO1` (configuration not stated) was tested. Which activation did it give?
**A.** Its activation is 20.2% (active).

**Q.** How did the activation turn out when `O=C1C(C=NCC2CCCO2)=C(O)c2ccccc21` (configuration not stated) was run?
**A.** Its activation is 13.2% (active).

**Q.** With `Cc1cc(NC(=O)Nc2ccccc2[N+](=O)[O-])no1` as the compound, how does the activation read?
**A.** Its activation is 4.97%.

**Q.** How did the activation turn out when `COC(=O)c1ccc(COC(=O)C2CCN(S(=O)(=O)c3c(Cl)cccc3Cl)CC2)o1` was run?
**A.** Its activation is -1.37%.

**Q.** How did the activation turn out when `O=C(COCc1cc(-c2ccc3c(c2)OCO3)on1)N1CCN(c2cccc(Cl)c2)CC1` was run?
**A.** Its activation is 1.17%.

**Q.** `O=C1Nc2ccccc2OC1CC(=O)N1CCCCCCC1` (configuration not stated) was tested. Which activation did it give?
**A.** Its activation is 3.97%.

**Q.** Which activation does the source give for `COC(=O)C(NC(C)=O)(Nc1nc2c(s1)CCCC2)C(F)(F)F` (configuration not stated) here?
**A.** Its activation is -0.75%.

**Q.** For `Cc1ccc(CN2CCN(Cc3ccccc3-c3ccco3)CC2CCO)o1` (configuration not stated), which activation is on record?
**A.** The activation was -2.88%.

**Q.** How did the activation turn out when `O=C(Nc1ccc(Br)cc1)OCCN1C(=O)CCC12CCC(c1ccccc1)CC2` (configuration not stated) was run?
**A.** The activation was -0.22%.

**Q.** `O=S(=O)(c1cccs1)N1CCCc2nc(-c3ccc(Br)cc3)ccc21` was tested. Which activation did it give?
**A.** The activation was -0.93%.

**Q.** `O=C1C2C3C=CC(C4CC34)C2C(=O)N1/N=C/c1ccc(-c2ccccc2[N+](=O)[O-])o1` (configuration not stated) was tested. Which activation did it give?
**A.** Its activation is -3.65%.

**Q.** For `COc1ccc(C(=O)Nc2sc(C)c(C)c2CN2CCOCC2)cc1`, which activation is on record?
**A.** The activation was 11.8% (active).

**Q.** Which activation does the source give for `O=Cc1ccc(OCc2cn3ccccc3n2)cc1` here?
**A.** The activation was 12.9% (active).

**Q.** Which activation does the source give for `O=C(Nc1cccc(C(=O)O)c1)/C(=C\c1ccccc1)NC(=O)c1ccc(Br)o1` here?
**A.** The activation was 1.1%.

**Q.** How did the activation turn out when `Cc1cc(NC(=O)C(C)N2C(=O)c3ccccc3S2(=O)=O)no1` (configuration not stated) was run?
**A.** The activation was -0.78%.

**Q.** `NC(=O)c1ccccc1N=Cc1ccc2ccccc2c1` was tested. Which activation did it give?
**A.** The activation was 14.3% (active).

**Q.** For `Cc1cc(C)c(C#N)c(SCC(=O)Nc2ccccc2)n1`, which activation is on record?
**A.** Its activation is 11.8% (active).

**Q.** `Cc1ccc(NC(=O)c2ccc(Cl)nc2)cc1S(=O)(=O)N1CCOCC1` was tested. Which activation did it give?
**A.** Its activation is 3.09%.

**Q.** With `O=C(O)C1CCCN1S(=O)(=O)c1ccc(Br)cc1` (configuration not stated) as the compound, how does the activation read?
**A.** The activation was 0.88%.

**Q.** `Cc1cccc(NC(=O)/C=C/c2ccc3c(c2)OCO3)n1` was tested. Which activation did it give?
**A.** Its activation is 17.7% (active).

**Q.** `Cc1nonc1NC(=O)c1oc2ccccc2c1C` was tested. Which activation did it give?
**A.** Its activation is 4.37%.

**Q.** For `CC1CCCN(c2ccc(C(=O)NCCc3ccccc3)cn2)C1` (configuration not stated), which activation is on record?
**A.** Its activation is 18.4% (active).

**Q.** For `CCCCCCc1cc2cc(-c3nnc(-c4cccc(OC)c4)o3)c(=O)oc2cc1O`, which activation is on record?
**A.** The activation was 4.05%.

**Q.** Which activation does the source give for `C/C(=N/O)c1ccc(N2C(=O)C3C4C=CC(C3C2=O)C2C3C(=O)N(c5ccc(/C(C)=N/O)cc5)C(=O)C3C42)cc1` (configuration not stated) here?
**A.** Its activation is -2.43%.

**Q.** Which activation does the source give for `Nc1ncnc2c1ncn2[C@@H]1O[C@H](C(=O)N[C@@H](CCc2ccccc2)C(=O)N2CCCN(Cc3cccs3)CC2)[C@@H](O)[C@H]1O` here?
**A.** Its activation is 1.83%.

**Q.** `Cc1cnc(NC(=O)c2ccccn2)s1` was tested. Which activation did it give?
**A.** The activation was 16.5% (active).

**Q.** `COc1ccc(S(=O)(=O)N2CCCC2CNC(=O)C(=O)NC2CC2)cc1` (configuration not stated) was tested. Which activation did it give?
**A.** The activation was 0.71%.

**Q.** With `CCc1c(-c2ccccc2OC)ncn1CCc1ccccc1OC` as the compound, how does the activation read?
**A.** The activation was -2.96%.

**Q.** `CCOC(=O)c1cccnc1NC(=O)c1ccncc1` was tested. Which activation did it give?
**A.** The activation was 2.56%.

**Q.** How did the activation turn out when `c1ccc2c(c1)nnn2-c1ccncc1` was run?
**A.** The activation was 0.89%.

**Q.** `CCOC(=O)N1CCN(C(=O)C[C@H]2C[C@@]3(C(=O)OC)C(=C[C@H](C(C)(C)C)O[C@@H]3C)N(Cc3ccc(Cl)cc3Cl)C2=O)CC1` was tested. Which activation did it give?
**A.** Its activation is 0%.

**Q.** With `Oc1ccc(-n2nnnc2SCc2c(F)cccc2Cl)cc1` as the compound, how does the activation read?
**A.** The activation was 0.63%.

**Q.** For `C/C(=N\OC(=O)c1ccccc1)c1c(C)nc2cc(C)ccn12`, which activation is on record?
**A.** The activation was 1.13%.

**Q.** With `CCCCCCN1CCS(=O)(=O)N(Cc2ccc(C(F)(F)F)cc2)C(C(=O)OC)C1` (configuration not stated) as the compound, how does the activation read?
**A.** Its activation is 1.39%.

**Q.** For `COCCN(C(=S)Nc1ccccc1OC)C1CCN(C(C)C)CC1`, which activation is on record?
**A.** The activation was -3%.

**Q.** How did the activation turn out when `O=C(Oc1cccc(NC2=NS(=O)(=O)c3ccccc32)c1)c1ccncc1` was run?
**A.** Its activation is -1.92%.

**Q.** With `C[C@H]1CN([C@@H](C)CO)C(=O)CCCn2nncc2CO[C@@H]1CN(C)C(=O)Nc1ccc(N2CCN(C)CC2)cc1` as the compound, how does the activation read?
**A.** The activation was -1.55%.

**Q.** For `Cc1noc(C)c1/C=N/Nc1ccc2ccccc2n1`, which activation is on record?
**A.** The activation was 12.8% (active).

**Q.** Which activation does the source give for `O=C(CSc1nnc(-c2ccccn2)n1-c1ccc(Cl)cc1)Nc1ccccc1-c1ccccc1` here?
**A.** The activation was -5.11%.

**Q.** Which activation does the source give for `Cc1nccn1CCC1CCCCN1C(=O)CCc1nnc(-c2ccsc2)o1` (configuration not stated) here?
**A.** The activation was -0.93%.

**Q.** For `CCCc1ccc(OCc2ccc(C(=O)N/N=C/c3cccc([N+](=O)[O-])c3)o2)c(OC)c1`, which activation is on record?
**A.** Its activation is 0.57%.

**Q.** How did the activation turn out when `O=C(CCSc1ccccc1)N1CCN(c2ccccc2F)CC1` was run?
**A.** Its activation is 14.2% (active).

**Q.** With `O=C(Nn1cnc2ccccc2c1=O)c1ccc([N+](=O)[O-])cc1Cl` as the compound, how does the activation read?
**A.** Its activation is -0.41%.

**Q.** With `CCc1ccccc1OCC(=O)Nc1nnc(C2CC2)s1` as the compound, how does the activation read?
**A.** The activation was -2.07%.

**Q.** For `CCOC(=O)[C@@]12CCC3=C1N(CCC3)C(=O)[C@H](CC(=O)N1CCN(C(=O)c3ccco3)CC1)C2`, which activation is on record?
**A.** The activation was -0.79%.
